Assay [1] is described as follows: binders of probe aFSTL3 on microarray, primary screen, stem cell growth factor project, biochemical, small-molecule microarray, fluorescence 635/667 (AID 1064).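 Note: measures binding of the biotinylated anti-FSTL3 antibody to printed compounds.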 The note with it: higher = more signal.
Assay [2] can be described thus: binders from COS7 lysate, DM2A8 probe, primary screen, torsin A project, cell lysate, small-molecule microarray, fluorescence 635/667 (AID 1065). Conditions: higher = more signal, COS7 lysate expressing mutant human TOR1A.
Assay [3] in a line: binders of probe aFGF2 on microarray, primary screen, stem cell growth factor project, biochemical, small-molecule microarray, fluorescence 635/667 (AID 1067).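 Note: measures binding of biotinylated aFGF2 protein to printed compounds on slides; z-score merges feature fluorescence and signal-to-noise across triplicate slides.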 Conditions: higher = more signal.
Assay [4] is described as follows: binders of probe aFGF10 on microarray, primary screen, stem cell growth factor project, biochemical, small-molecule microarray, fluorescence 635/667 (AID 1071).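 Note: score merges 667 nm spot intensity and signal to noise from triplicate slides.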 Conditions: higher = more signal.
The target in assay [5] is Neurogenic locus notch homolog protein 2 (Homo sapiens) (UniProt Q04721). The assay can be described thus: Notch2 binders on small-molecule microarrays, primary screen, biochemical, small-molecule microarray, 635 nm fluorescence, stem cell growth factors (AID 1073). The note with it: Notch2 binding, higher = more signal.
For assay [6], the target named is Pro-neuregulin-1, membrane-bound isoform (Homo sapiens) (UniProt Q02297). The assay can be described thus: NRG1 binders on small-molecule microarrays, primary screen, psychiatric disease protein project, biochemical, small-molecule microarray, fluorescence 635/667 (AID 1075).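 Note: score combines 667 nm spot fluorescence with signal to noise.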 The note with it: NRG1 binding, 635 nm fluorescence, higher = more signal.
Assay [7] relates to Neuregulin-1 EGF-like domain. Nature of the assay: binders of neuregulin-1 EGF-like domain, primary screen, biochemical, small-molecule microarray, 635 nm fluorescence (AID 1081).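 Note: binding of the protein to compounds printed on small-molecule microarray slides.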 The note with it: small-molecule microarray binding, higher = more signal.
The nature of assay [8]: FRG1 promoter luciferase signal modulators, primary screen, FRG1 inhibition for FSHD, cell-based, C2C12 myotubes, firefly/Renilla luciferase, luminescence (AID 1084). The note with it: higher = more signal, called active from +8 up or from −8 down.
Assay [9] can be described thus: binders of probe aFST on microarray, primary screen, stem cell growth factor project, biochemical, small-molecule microarray, fluorescence 635/667 (AID 1086).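 Note: score merges 667 nm fluorescence with signal-to-noise of each printed compound spot.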 Conditions: higher = more signal.
Assay [10] is described as follows: binders of probe aHhip on microarray, primary screen, stem cell growth factor project, biochemical, small-molecule microarray, fluorescence 635/667 (AID 1087).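 Note: score merges spot fluorescence at 667nm with spot signal to noise ratio.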 The note with it: higher = more signal.

The text below walks through data of PubChem BioAssay.

Activity calls are given as the source filed them.

Sequence of Neurogenic locus notch homolog protein 2 (Homo sapiens) (Q04721 whole entry, looked up, canonical isoform): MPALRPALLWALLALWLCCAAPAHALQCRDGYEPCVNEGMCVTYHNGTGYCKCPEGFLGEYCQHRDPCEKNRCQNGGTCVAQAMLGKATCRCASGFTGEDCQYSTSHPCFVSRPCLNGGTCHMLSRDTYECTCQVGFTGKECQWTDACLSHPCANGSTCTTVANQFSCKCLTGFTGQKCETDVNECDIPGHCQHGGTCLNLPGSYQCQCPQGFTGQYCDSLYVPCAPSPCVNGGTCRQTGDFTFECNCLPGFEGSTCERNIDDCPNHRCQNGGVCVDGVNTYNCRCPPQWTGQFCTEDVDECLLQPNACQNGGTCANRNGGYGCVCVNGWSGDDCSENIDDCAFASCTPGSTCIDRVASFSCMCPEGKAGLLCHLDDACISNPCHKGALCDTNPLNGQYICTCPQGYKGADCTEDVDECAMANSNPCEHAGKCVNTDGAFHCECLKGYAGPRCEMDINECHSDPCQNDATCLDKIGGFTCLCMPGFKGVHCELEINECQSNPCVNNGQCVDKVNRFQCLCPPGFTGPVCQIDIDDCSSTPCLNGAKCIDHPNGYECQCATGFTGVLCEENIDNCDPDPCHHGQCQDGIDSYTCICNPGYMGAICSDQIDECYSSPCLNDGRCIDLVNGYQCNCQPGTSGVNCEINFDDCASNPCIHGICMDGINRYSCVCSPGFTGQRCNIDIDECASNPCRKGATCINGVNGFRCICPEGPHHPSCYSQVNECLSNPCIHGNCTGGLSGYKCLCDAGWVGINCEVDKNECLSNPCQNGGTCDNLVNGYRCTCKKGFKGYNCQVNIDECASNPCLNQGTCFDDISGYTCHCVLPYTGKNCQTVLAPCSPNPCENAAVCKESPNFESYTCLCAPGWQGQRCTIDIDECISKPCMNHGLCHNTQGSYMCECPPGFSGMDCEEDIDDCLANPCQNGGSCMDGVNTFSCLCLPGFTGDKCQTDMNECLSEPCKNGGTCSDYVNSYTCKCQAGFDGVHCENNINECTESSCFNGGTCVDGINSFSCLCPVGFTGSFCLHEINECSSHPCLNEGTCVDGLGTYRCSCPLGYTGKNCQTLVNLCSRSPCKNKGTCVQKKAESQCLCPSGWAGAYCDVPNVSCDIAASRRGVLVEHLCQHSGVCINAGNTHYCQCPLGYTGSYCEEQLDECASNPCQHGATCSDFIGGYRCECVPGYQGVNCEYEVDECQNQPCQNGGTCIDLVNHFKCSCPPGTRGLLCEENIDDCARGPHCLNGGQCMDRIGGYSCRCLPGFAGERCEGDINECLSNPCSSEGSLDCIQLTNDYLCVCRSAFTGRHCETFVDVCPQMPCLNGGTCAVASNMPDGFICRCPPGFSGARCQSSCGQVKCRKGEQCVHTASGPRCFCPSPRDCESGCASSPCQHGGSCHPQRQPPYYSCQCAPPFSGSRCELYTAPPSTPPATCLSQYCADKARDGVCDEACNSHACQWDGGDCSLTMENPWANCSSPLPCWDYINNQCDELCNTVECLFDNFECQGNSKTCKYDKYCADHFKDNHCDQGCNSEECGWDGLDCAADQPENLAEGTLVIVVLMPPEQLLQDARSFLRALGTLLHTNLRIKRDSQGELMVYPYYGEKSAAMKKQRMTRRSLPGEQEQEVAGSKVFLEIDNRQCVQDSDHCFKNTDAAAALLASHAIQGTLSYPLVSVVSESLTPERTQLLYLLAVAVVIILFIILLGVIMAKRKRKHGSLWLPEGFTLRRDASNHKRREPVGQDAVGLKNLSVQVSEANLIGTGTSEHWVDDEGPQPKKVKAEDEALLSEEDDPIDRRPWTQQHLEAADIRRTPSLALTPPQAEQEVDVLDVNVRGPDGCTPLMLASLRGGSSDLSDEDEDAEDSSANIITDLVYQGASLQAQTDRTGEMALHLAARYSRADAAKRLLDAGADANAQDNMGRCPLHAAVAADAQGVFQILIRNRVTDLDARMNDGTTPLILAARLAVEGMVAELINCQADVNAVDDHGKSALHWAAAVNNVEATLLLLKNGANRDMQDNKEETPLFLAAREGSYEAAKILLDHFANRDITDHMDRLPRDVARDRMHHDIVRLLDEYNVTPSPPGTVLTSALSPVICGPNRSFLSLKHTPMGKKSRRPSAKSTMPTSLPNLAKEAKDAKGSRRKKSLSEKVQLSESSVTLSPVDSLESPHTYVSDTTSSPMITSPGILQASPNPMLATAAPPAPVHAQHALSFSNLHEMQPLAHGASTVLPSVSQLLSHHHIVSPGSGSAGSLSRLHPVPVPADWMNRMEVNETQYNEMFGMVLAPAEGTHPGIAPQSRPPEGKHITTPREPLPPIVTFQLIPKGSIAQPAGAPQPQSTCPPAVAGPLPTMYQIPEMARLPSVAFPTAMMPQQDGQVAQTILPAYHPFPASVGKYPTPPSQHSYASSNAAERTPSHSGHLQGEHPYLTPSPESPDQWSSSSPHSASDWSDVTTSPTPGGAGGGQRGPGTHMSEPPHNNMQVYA
Sequence of Pro-neuregulin-1, membrane-bound isoform (Homo sapiens) (Q02297 whole entry, looked up, the tested form may be a part, canonical isoform): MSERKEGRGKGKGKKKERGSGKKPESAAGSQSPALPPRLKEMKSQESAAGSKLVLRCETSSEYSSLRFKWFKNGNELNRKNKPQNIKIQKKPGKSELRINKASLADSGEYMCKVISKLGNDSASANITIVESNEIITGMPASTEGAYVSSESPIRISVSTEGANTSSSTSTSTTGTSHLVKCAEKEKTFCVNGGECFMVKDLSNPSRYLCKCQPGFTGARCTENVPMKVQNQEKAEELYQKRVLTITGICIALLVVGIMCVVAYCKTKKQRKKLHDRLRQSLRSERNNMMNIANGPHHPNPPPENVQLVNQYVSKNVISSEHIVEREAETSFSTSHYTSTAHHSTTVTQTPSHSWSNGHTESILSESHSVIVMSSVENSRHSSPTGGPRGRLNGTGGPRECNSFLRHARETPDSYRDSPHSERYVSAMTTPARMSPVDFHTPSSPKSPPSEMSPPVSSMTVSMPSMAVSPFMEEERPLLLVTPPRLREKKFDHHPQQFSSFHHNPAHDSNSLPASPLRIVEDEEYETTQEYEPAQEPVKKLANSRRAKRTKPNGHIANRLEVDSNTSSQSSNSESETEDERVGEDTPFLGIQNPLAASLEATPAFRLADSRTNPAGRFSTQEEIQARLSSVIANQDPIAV

Take `NC(=O)NCC#Cc1ccc2c(c1)[C@]1(C(=O)N2)[C@H](C(=O)Nc2nc3ccccc3s2)[C@H]2C(=O)O[C@H](c3ccccc3)[C@H](c3ccccc3)N2[C@@H]1c1ccc(OCCO)cc1`: the composite z-score in assay [1] is 0.155; in assay [2], -0.164; in assay [3], 0.0526; in assay [4], 0.331; in assay [5] it was 0.614; in assay [6], -0.029. Besides, the composite z-score in assay [7] was -0.895; in [9], 0.99; in assay [10], -0.347. For the same molecule, the z-score in [8] is 2.13 (inactive).

As for `CN1C(=O)[C@]2(CCC(=O)OC(C)(C)C)N=C(c3ccc(OCCCO)cc3)O[C@@H]2c2ccccc21`, the composite z-score stood at 0.229 in assay [1]; 0.326 in [2]; 0.0458 in [3]; 0.182 in assay [4]; 0.428 in assay [5]; 1.8 in assay [6]. Also, the composite z-score in assay [7] stood at 1.35; in [9] it was 0.898; in assay [10], 0.21. Moreover, in assay [8], the z-score was 0.518 (inactive).

Regarding `C#CCN(C/C=C/c1ccccc1)[C@H](CO[Si](C)(C)C(C)(C)C)c1ccccc1`, the composite z-score in assay [1] was -0.0528; in assay [2], -0.0566; in [3], -0.0815; in assay [4], -0.284; in [5], -1.14; in assay [6], -0.267. Further, the values for the composite z-score in [7], in assay [9] and in assay [10] were -0.497, -0.363 and -0.0994, respectively. Further, the z-score in [8] is -1.27 (inactive).

Regarding `COCCOC(=O)N1C(=O)[C@@]2(c3cc(C#CCCO)ccc31)[C@H](C(=O)N1CCN(c3ncccn3)CC1)[C@H]1C(=O)O[C@H](c3ccccc3)[C@H](c3ccccc3)N1[C@@H]2c1ccc(O)cc1`, the composite z-score in assay [1] is -0.782; in [2], 0.219; in [3] it was 0.0243; in [4] it was 0.534; in assay [5] it was 0.376; in assay [6], 0.926. Also, the results for the composite z-score in assay [7], in assay [9] and in [10] were 1.24, -0.3 and -0.367, respectively. Besides, in assay [8], the z-score was -1.3 (inactive).

On to `NCCCC[C@@H]1NC(=O)[C@H]2C[C@@H](C(=O)NCc3ccc(F)cc3)[C@@H](c3ccc(O)cc3)N2C1=O`, for which the composite z-score amounted to 1.85 in assay [1]; 0.0239 in assay [2]; 0.113 in assay [3]; 0.492 in assay [4]; 0.531 in assay [5]; 2.12 in assay [6]. Moreover, the composite z-score in assay [7] stood at 1.3; in [9], 1.75; in assay [10], 0.0947. For the same molecule, the z-score in assay [8] was 5.15 (inactive).

Turning to `CCCC[C@@H](O)C1=C(COC)Cn2c(=O)n(-c3ccccc3)c(=O)n2[C@H]1CO`, the composite z-score in assay [1] is -0.306; in assay [2] it was -0.191; in [3] it was -0.226; in assay [4], 0.13; in [5], -0.167; in assay [6], -0.43. In addition, the composite z-score in [7] is -0.336; in assay [9], -0.292; in [10], -0.236. Moreover, the z-score in [8] is -1.12 (inactive).

Take `CO[C@H]1O[C@H](CO)[C@@H](OC(=O)Nc2ccc(C(F)(F)F)cc2)[C@H](OC(=O)Nc2ccccc2-c2ccccc2)[C@@H]1OC(=O)Nc1ccccc1-c1ccccc1`: the composite z-score is 0.433 in [1]; 1.65 in [2]; -0.0262 in assay [3]; 0.94 in assay [4]; 1.56 in assay [5]; 1.77 in [6]. Further, the composite z-score was 1.29 in assay [7], 1.32 in assay [9] and -0.146 in assay [10]. Besides, the z-score in [8] is -0.228 (inactive).

Consider `C=CCC(OC(C)=O)[C@@H]1[C@@H](N(Cc2cc3ccccc3o2)C(=O)Cc2ccc(OC)cc2)c2cc(OCCCO)ccc2N1C(=O)Cc1ccc(OC)cc1` (stereo not given in full), for which the composite z-score was -0.186 in assay [1]; 0.0357 in assay [2]; -0.0459 in assay [3]; 0.0855 in [4]; -0.144 in assay [5]; -0.0625 in [6]. In addition, the composite z-score in [7] is 0.0781; in assay [9] it was -0.0586; in assay [10], 0.0623. Besides, the z-score in assay [8] is -1.19 (inactive).

Take `C=CCC(OC(C)=O)[C@@H]1[C@@H](N(Cc2cc3ccccc3o2)C(=O)c2ccc(-c3ccccc3)cc2)c2cc(OCCCO)ccc2N1C(=O)c1ccc2ccccc2n1` (stereo not given in full): the composite z-score in assay [1] was -0.128; in [2], -0.0562; in [3], -0.128; in assay [4] it was 0.0599; in assay [5] it was -0.234; in assay [6], 0.0289. In addition, the composite z-score was -0.464 in [7], 0.268 in assay [9] and 0.417 in assay [10]. The z-score in assay [8] is -1.47 (inactive).

`CCCCN1CC=CC23O[C@@H]4C=CCOC(=O)[C@@H]4[C@H]2C(=O)N(CCO)[C@@H]3C1=O` (stereo not given in full): the composite z-score in [1] is 1.37; in [2], 0.0339; in assay [3], -0.168; in assay [4], -1.03; in [5] it was -1.39; in [6] it was 0.332. The composite z-score in [7] is 0.695; in [9], -0.657; in [10] it was -0.0645. Also, the z-score in assay [8] was 0.432 (inactive).

For `C=CC[C@]1(C(=O)NCCCOC)N=C(c2ccc(OCCCO)cc2)O[C@H]1c1ccccc1`, the composite z-score in assay [1] is 0.272; in [2], -0.188; in assay [3], 0.0823; in [4], -0.179; in assay [5], -0.664; in [6], 1.87. Besides, the composite z-score was 1.33 in assay [7], 1.04 in assay [9] and -0.0237 in assay [10]. For the same molecule, the z-score in [8] was 0.364 (inactive).

Regarding `CC(C)[C@@H](C(=O)O)n1cc(-c2ccccc2)nn1`, the composite z-score in assay [1] was 0.272; in assay [2] it was 0.692; in assay [3], -0.0894; in [4], 0.779; in [5] it was 0.964; in assay [6], 0.648. The values for the composite z-score in assay [7], in assay [9] and in assay [10] were 1.08, 0.874 and -0.0645, respectively. For the same molecule, the z-score in assay [8] was 0.736 (inactive).

Take `O=C1C2C=CC(C(O)c3cccc(O)c3)N(Nc3ccccc3F)C2C(=O)N1c1ccccc1` (stereo not given): the composite z-score in [1] was 0.0355; in [2], 0.74; in assay [3] it was -0.0005; in assay [4], -0.0284; in [5], 0.0745; in assay [6], 0.445. Also, the composite z-score in [7] is 0.218; in assay [9], 0.725; in assay [10], -0.437. Also, the z-score in assay [8] was 2.18 (inactive).
